# Inconclusive results are not listed. The source made the active and inactive calls. Unless noted, calls follow the shape of the dose curve; as a rule, active = well fitted curve in the direction sought with a large enough effect; inconclusive = small, poorly fitted or top-dose-only effect, or another doubt; inactive = no such curve, though single readings can be large; an effect the other way counts as inactive or inconclusive. Where a SMILES comes first, the peptide text is derived from it. [ ]: non-standard residue; d: D form.
# How the values were obtained:
# [1] = qHTS to identify inhibitors of the type 1 interferon - major histocompatibility complex class I in skeletal muscle: primary screen against the NCATS Mechanism Interrogation Plate v5.0 (MIPE) Libary (AID 1347411); also: nearly all actives have a fitted effect of over 65% in size; also: potency is read from the fitted curve at half-maximal effect;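 as to activity change, negative = inhibition: plate controls were vehicle for no effect and reference inhibitor for full effect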
# Method in brief: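 Cells were genome-edited human myoblasts carrying a HiBit tag on endogenous HLA-B. They were treated with IFN-beta (4.0 ng/ml) and titrated compounds (top 46 uM) for 24 hrs before lytic HiBiT detection.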
# [2] = Primary qHTS for inhibitors of nuclear receptor binding SET domain protein 2 (NSD2) in an isogenic RCH-ACV NSD2 p.E1099K mutant (9B) (AID 1645876); also: nearly all actives have a fitted effect of over 70% in size; also: potency is read from the fitted curve at half-maximal effect; as to activity change, negative = viability loss: % is scaled to controls: 0 for no effect and ±100 for the full control effect
# [3] = Primary qHTS for inhibitors of nuclear receptor binding SET domain protein 2 (NSD2) in an RCH-ACV wild type WT cells (2C) (AID 1645877); also: nearly all actives have a fitted effect of over 70% in size; also: potency is read from the fitted curve at half-maximal effect; as to activity change, negative = cell killing: % is scaled to controls: 0 for no effect and ±100 for the full control effect
# [4] = biological target: Glutathione peroxidase 1 (Homo sapiens) (UniProt P07203); assay: Primary qHTS Assay for Inhibitors of Recombinant Selenoprotein Glutathione Peroxidase 1 (GPX1) (AID 1845191); also: nearly all actives have a fitted effect of over 65% in size; as to activity, negative = inhibition: % is scaled to controls: 0 for no effect and ±100 for the full control effect
# Method in brief: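 10 nM GPX1 + cpd, 30 min RT; start w/ 1 mM GSH, 0.5 mM cumene hydroperoxide, 0.5 mM NADPH, 100 nM GR, 0.01% BSA; buffer 50 mM Tris-HCl pH 7.5, 2 mM EDTA, 150 mM NaCl; Fl 340/450, 0 & 15 min.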
# [5] = biological target: Phospholipid hydroperoxide glutathione peroxidase GPX4 (Homo sapiens) (UniProt P36969); assay: Primary qHTS Assay for Inhibitors of Recombinant Selenoprotein Glutathione Peroxidase 4 (GPX4) (AID 1845192); conditions: outcome: dose series up to 50 µM unless noted; also: nearly all actives have a fitted effect of over 65% in size; as to activity change, negative = inhibition: series mostly up to about 50 µM; % is scaled to controls: 0 for no effect and ±100 for the full control effect
# Method in brief: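 NADPH consumption, followed by fluorescence at 340/450 nm between 0 and 15 min, reports GPX4 activity via coupled glutathione reductase (100 nM). Enzyme 200 nM was pre-exposed to compound 30 min; 0.5 mM cumene hydroperoxide and 1 mM GSH served as substrates.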
# [6] = qHTS drug screen for cell cycle checkpoint inhibitors in PARPi-resistant BRCA-mutant ovarian cancer cell lines. (AID 1963452; calls by dose curve; also: potency is read from the fitted curve at half-maximal effect); conditions: PEO1/OlaR viability, CellTiter-Glo luminescence, 96 h; for Z-AUC: stronger effect = lower value
# Method in brief: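 PEO1, PEO4 and PEO1/OlaR ovarian cancer cells, 600 per well, exposed 96 h at 37C to a dilution series. Viability read by CellTiter-Glo luminescence, normalized to DMSO and empty wells; activity summarized as Z-AUC.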
# [7] = biological target: Tyrosine-protein kinase Yes (Homo sapiens) (UniProt P07947); assay: qHTS for small molecule inhibitors of Yes1 kinase: Primary Screen (AID 686947);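 also: plate controls were DMSO with enzyme for no effect and no-enzyme DMSO wells for full effect; nearly all actives have a fitted effect of over 60% in size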
# Method in brief: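 ADP-Glo luminescence readout; final 4 nM Yes1, 0.1 mM ATP, 0.3 mg/mL poly(E4Y), Tris pH 7.5, MgCl2, DTT, Brij-35. 20 min compound preincubation, 60 min reaction at RT. Normalized to DMSO wells with and without enzyme.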
# [8] = qHTS for small molecule inhibitors of Yes1 kinase: Counter Assay (AID 686950);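 also: no kinase present so only ADP-Glo detection of a fixed ADP amount is tested; luminescence from ADP-Glo reporting ADP in a fixed ATP and ADP mixture; series mostly up to about 77 µM; 0% = DMSO wells with ATP plus ADP and -100% = ATP-only wells without ADP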
# From the text: The Src family of non-receptor protein tyrosine kinases contains nine members, including Yes1, Src, Fyn, Lyn, and […]. These kinases have important roles in a variety of cellular functions, such as cell proliferation, survival, and differentiation. Src, the most well characterized member of this family, has been previously identified as a proto-oncogene. […] In melanoma, it has been shown that Yes1, and not other family members, such as Src, is functionally involved in the malignant phenotype. Additionally, a recent study examining the downregulation of Yes1 by shRNA found significant effects on cell survival/growth for basal-like and Her2-positive breast cancers. Despite the potential for Yes1 to be a target for the above-described cancers, there are very few reports on the identification of potent and selective inhibitors of Yes1 kinase. […]
# Two microliter of buffer (columns 1-48) are dispensed into Greiner, white solid-bottom 1536-well assay plates. […] The amount of ADP is then quantified by the ADP-Glo Kit (Promega, Madison, WI). First, 2 uL of the first kit reagent is added, and the reaction is incubated for 45 minutes; then, 4 uL of the second kit reagent are added and the reaction is incubated for 30 minutes at which time the luminescence is read on a Viewlux plate reader (Perkin-Elmer, Waltham, MA). […]
# [9] = measured here: PEO1 parental Z-AUC
# Phospholipid hydroperoxide glutathione peroxidase GPX4 (Homo sapiens), sequence (P36969 whole entry, looked up): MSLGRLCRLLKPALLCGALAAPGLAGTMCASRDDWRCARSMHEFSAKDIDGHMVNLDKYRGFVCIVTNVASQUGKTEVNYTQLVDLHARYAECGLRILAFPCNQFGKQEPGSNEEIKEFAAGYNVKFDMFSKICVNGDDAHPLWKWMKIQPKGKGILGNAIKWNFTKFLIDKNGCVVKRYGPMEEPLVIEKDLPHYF
# Glutathione peroxidase 1 (Homo sapiens), sequence (P07203 whole entry, looked up): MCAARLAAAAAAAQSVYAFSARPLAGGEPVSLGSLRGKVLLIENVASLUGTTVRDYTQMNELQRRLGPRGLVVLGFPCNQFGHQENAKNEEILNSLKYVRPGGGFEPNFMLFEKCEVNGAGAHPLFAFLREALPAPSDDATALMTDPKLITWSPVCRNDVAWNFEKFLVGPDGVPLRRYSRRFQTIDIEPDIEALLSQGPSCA
# Tyrosine-protein kinase Yes (Homo sapiens), sequence (P07947 whole entry, looked up): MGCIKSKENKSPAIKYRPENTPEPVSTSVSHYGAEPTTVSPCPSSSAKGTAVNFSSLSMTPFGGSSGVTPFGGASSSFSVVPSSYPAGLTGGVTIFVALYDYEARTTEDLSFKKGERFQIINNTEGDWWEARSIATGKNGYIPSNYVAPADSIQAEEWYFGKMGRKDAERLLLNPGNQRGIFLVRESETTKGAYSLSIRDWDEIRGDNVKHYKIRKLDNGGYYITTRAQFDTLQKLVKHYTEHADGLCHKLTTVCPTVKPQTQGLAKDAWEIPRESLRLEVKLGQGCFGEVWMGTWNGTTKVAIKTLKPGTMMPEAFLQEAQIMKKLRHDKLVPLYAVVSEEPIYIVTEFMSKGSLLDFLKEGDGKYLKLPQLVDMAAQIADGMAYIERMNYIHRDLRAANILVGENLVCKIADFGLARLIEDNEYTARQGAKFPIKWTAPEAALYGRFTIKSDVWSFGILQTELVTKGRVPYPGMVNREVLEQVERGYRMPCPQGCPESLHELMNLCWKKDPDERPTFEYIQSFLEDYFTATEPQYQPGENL
structure (smiles),measurement,setting,value
Nc1nccc(-c2c(-c3ccc(F)cc3)ncn2C2CCN(Cc3ccon3)CC2)n1,Potency,[1],inactive
same,Potency,[2],7.42 µM (active)
same,Potency,[3],7.42 µM (active)
same,Potency,[4],inactive
same,Potency,[5],inactive
same,Z-AUC,[6],0.042 (inactive)
same,Z-AUC,[6]; [9],0.6
same,Z-AUC,[6]; measured here: PEO4 Z-AUC,0.374
O=C(O)CCCCN(CCc1ccccc1OCc1ccc(CCc2ccccc2)cc1)Cc1ccc(C(=O)O)cc1,Potency,[1],inactive
same,Potency,[2],inactive
same,Potency,[3],inactive
same,Potency,[4],inactive
same,Z-AUC,[6],0.163 (inactive)
same,Z-AUC,[6]; [9],0.492
same,Z-AUC,[6]; measured here: PEO4 Z-AUC,0.773
CC(C)n1ncnc1-c1cn2c(n1)-c1ccc(O[C@@H](C)C(N)=O)cc1OCC2,Potency,[1],inactive
same,Potency,[2],0.934 µM (active)
same,Potency,[3],0.934 µM (active)
same,Potency,[4],inactive
same,Potency,[5],inactive
same,Z-AUC,[6],-1.61 (inactive)
same,Z-AUC,[6]; [9],-1.38
same,Z-AUC,[6]; measured here: PEO4 Z-AUC,-1.69
CC(C)C[C@@H]1NC(=O)[C@@H](C(C)C)NC(=O)[C@@H]2CCCN2C(=O)[C@@H](CC(=O)O)NC(=O)[C@@H](Cc2c[nH]c3ccccc23)NC1=O (cyclo(L[dW][dD]P[dV])),Potency,[1],inactive
same,Potency,[2],inactive
same,Potency,[3],inactive
same,Potency,[4],inactive
same,Potency,[5],inactive
same,Z-AUC,[6],-0.319 (inactive)
same,Z-AUC,[6]; [9],0.0618
same,Z-AUC,[6]; measured here: PEO4 Z-AUC,-0.23
OC1CCC([C@H](O)C[C@H]2c3c(F)cccc3-c3cncn32)CC1 (stereo not given in full),Potency,[1],inactive
same,Potency,[2],inactive
same,Potency,[3],inactive
same,Potency,[4],inactive
same,Z-AUC,[6],-0.0426 (inactive)
same,Z-AUC,[6]; [9],0.377
same,Z-AUC,[6]; measured here: PEO4 Z-AUC,0.204
CC(C)(O)[C@H]1CC[C@@](C)([C@H]2[C@@H](O)C[C@@]3(C)[C@@H]4C[C@H](O[C@@H]5O[C@H](CO)[C@@H](O)[C@H](O)[C@H]5O)[C@H]5C(C)(C)[C@@H](O[C@@H]6OC[C@@H](O)[C@H](O)[C@H]6O)CC[C@@]56C[C@@]46CC[C@]23C)O1,Potency,[1],inactive
same,Potency,[2],inactive
same,Potency,[3],inactive
same,Potency,[4],inactive
same,Potency,[5],inactive
same,Z-AUC,[6],-0.0384 (inactive)
same,Z-AUC,[6]; [9],1.82
same,Z-AUC,[6]; measured here: PEO4 Z-AUC,1.68
CN1C(=O)[C@@H](NC(=O)c2n[nH]c(Cc3ccccc3)n2)COc2ccccc21,Potency,[1],inactive
same,Potency,[2],inactive
same,Potency,[3],inactive
same,Potency,[4],inactive
same,Z-AUC,[6],-0.646 (inactive)
same,Z-AUC,[6]; [9],-0.812
same,Z-AUC,[6]; measured here: PEO4 Z-AUC,-0.659
Cc1c(-c2c(-c3ccc(F)o3)sc3ncnc(O[C@@H](Cc4ccccc4OCc4ccnn4CC(F)(F)F)C(=O)O)c23)ccc(OCCN2CCN(C)CC2)c1Cl,Potency,[1],inactive
same,Potency,[2],0.662 µM (active)
same,Potency,[3],0.166 µM (active)
same,Potency,[4],inactive
same,Z-AUC,[6],0.0867 (inactive)
same,Z-AUC,[6]; [9],0.964
same,Z-AUC,[6]; measured here: PEO4 Z-AUC,1
C[C@@H]1C(=O)OC2[C@H](O)[C@]34[C@H]5C[C@@H](C(C)(C)C)[C@]36[C@@H](OC(=O)[C@@H]6O)O[C@@]4(C(=O)O5)[C@]21O (stereo not given in full),Potency,[1],inactive
same,Potency,[2],inactive
same,Potency,[3],inactive
same,Potency,[4],inactive
same,Z-AUC,[6],1.19 (inactive)
same,Z-AUC,[6]; [9],0.871
same,Z-AUC,[6]; measured here: PEO4 Z-AUC,0.917
C=CC(=O)N1CCC(CNc2ncnc(N)c2-c2ccc(Oc3ccccc3)cc2)CC1,Potency,[1],inactive
same,Potency,[2],16.6 µM (active)
same,Potency,[3],5.9 µM (active)
same,Potency,[4],inactive
same,Potency,[5],inactive
same,Z-AUC,[6],1.54 (inactive)
same,Z-AUC,[6]; [9],1.18
same,Z-AUC,[6]; measured here: PEO4 Z-AUC,1.23
COc1cc2c3c(n(CCCN4CCOCC4)c(=O)c2cc1OC)-c1cc2c(cc1C3=O)OCO2,Potency,[1],inactive
same,Potency,[2],0.372 µM (active)
same,Potency,[3],0.209 µM (active)
same,Potency,[4],inactive
same,Potency,[5],inactive
same,Z-AUC,[6],-2.49 (inactive)
same,Z-AUC,[6]; [9],-2.16
same,Z-AUC,[6]; measured here: PEO4 Z-AUC,-0.656
CCNC(=O)Nc1ccc(Oc2ncnc(N)c2/C=N/OC)cc1Cl,Potency,[1],inactive
same,Potency,[2],20.9 µM (active)
same,Potency,[3],16.6 µM (active)
same,Potency,[4],inactive
same,Potency,[5],inactive
same,Z-AUC,[6],1.52 (inactive)
same,Z-AUC,[6]; [9],1.52
same,Z-AUC,[6]; measured here: PEO4 Z-AUC,1.49
C=C1CCC[C@]2(C)C=C3OC(=O)C(C)=C3C[C@@H]12,Potency,[1],inactive
same,Potency,[2],inactive
same,Potency,[3],inactive
same,Potency,[4],inactive
same,Potency,[5],inactive
same,Z-AUC,[6],0.206 (inactive)
same,Z-AUC,[6]; [9],-0.068
same,Z-AUC,[6]; measured here: PEO4 Z-AUC,-0.0438
CC1(N)CCN(c2cnc(-c3cccc(Cl)c3Cl)c(N)n2)CC1,Potency,[1],inactive
same,Potency,[2],inactive
same,Potency,[3],inactive
same,Potency,[4],inactive
same,Potency,[5],inactive
same,Z-AUC,[6],-0.468 (inactive)
same,Z-AUC,[6]; [9],-0.626
same,Z-AUC,[6]; measured here: PEO4 Z-AUC,-0.55
CC(C)(C)C(=O)N1N=CC[C@H]1c1ccccc1,Potency,[1],inactive
same,Potency,[2],inactive
same,Potency,[3],inactive
same,Potency,[4],inactive
same,Potency,[5],inactive
same,Z-AUC,[6],-0.69 (inactive)
same,Z-AUC,[6]; [9],-0.909
same,Z-AUC,[6]; measured here: PEO4 Z-AUC,-0.663
Nc1nccc2c1ncn2[C@@H]1C=C(CO)[C@@H](O)[C@H]1O,Potency,[1],inactive
same,Potency,[2],0.209 µM (active)
same,Potency,[3],0.148 µM (active)
same,Potency,[4],inactive
same,Potency,[5],inactive
same,Z-AUC,[6],-0.397 (inactive)
same,Z-AUC,[6]; [9],-0.938
same,Z-AUC,[6]; measured here: PEO4 Z-AUC,-1.07
COc1ccc(COc2ccc(Cc3cnc(N)nc3N)cc2OC)cc1,Potency,[7],inactive
same,outcome,[8],inactive
same,Potency,[1],inactive
same,Potency,[2],inactive
same,Potency,[3],inactive
same,Potency,[4],inactive
same,Potency,[5],inactive
same,Z-AUC,[6],0.614 (inactive)
same,Z-AUC,[6]; [9],0.516
same,Z-AUC,[6]; measured here: PEO4 Z-AUC,0.82
CC1(C)CCC2(CC1)N[C@@H](C(=O)N[C@@H]1CC[C@@H](C(N)=O)OC1)[C@H](c1ccnc(Cl)c1F)[C@]21C(=O)Nc2cc(Cl)ccc21,Potency,[1],17.9 µM (active)
same,Potency,[2],0.319 µM (active)
same,Potency,[3],0.201 µM (active)
same,Potency,[4],inactive
same,Z-AUC,[6],-0.537 (inactive)
same,Z-AUC,[6]; [9],-0.326
same,Z-AUC,[6]; measured here: PEO4 Z-AUC,-0.309
C/C=C1\NC(=O)[C@H]2CSSCC/C=C\[C@H](CC(=O)N[C@H](C(C)C)C(=O)N2)OC(=O)[C@H](C(C)C)NC1=O,Potency,[1],0.0104 µM (active)
same,Potency,[2],0.0074 µM (active)
same,Potency,[3],0.0066 µM (active)
same,Potency,[4],inactive
same,Potency,[6],0.0049 µM (active)
same,Z-AUC,[6]; [9],-3.43
same,Z-AUC,[6]; measured here: PEO4 Z-AUC,-3.56
O=C(/C=C/c1ccc(/C=C/C(=O)Nc2ccc(C3=NCCN3)cc2)cc1)Nc1ccc(C2=NCCN2)cc1,"activity change, negative = inhibition",[1],-3.84% [at 5.1 µM] (inactive)
same,"activity change, negative = viability loss",[2],-16.1% [at 4.96 µM] (inactive)
same,"activity change, negative = cell killing",[3],-11% [at 4.96 µM] (inactive)
same,"activity, negative = inhibition",[4],2.37% [at 4.49 µM] (inactive)
same,"activity change, negative = inhibition",[5],-10.1% [at 4.52 µM] (inactive)
same,Z-AUC,[6],0.122 (inactive)
same,Z-AUC,[6]; [9],0.179
same,Z-AUC,[6]; measured here: PEO4 Z-AUC,0.581
O=C(Nc1ccc(OC(F)(F)Cl)cc1)c1cnc(N2CC[C@@H](O)C2)c(-c2ccn[nH]2)c1,Potency,[1],inactive
same,Potency,[2],16.6 µM (active)
same,Potency,[3],14.8 µM (active)
same,Potency,[4],inactive
same,Z-AUC,[6],-1.46 (inactive)
same,Z-AUC,[6]; [9],-0.874
same,Z-AUC,[6]; measured here: PEO4 Z-AUC,-0.386
CCN1C(=O)CNc2ncc(-c3ccc(-c4ncn[nH]4)nc3C)nc21,Potency,[1],2.94 µM (active)
same,Potency,[2],0.833 µM (active)
same,Potency,[3],0.742 µM (active)
same,Z-AUC,[6],0.377 (inactive)
same,Z-AUC,[6]; [9],0.759
same,Z-AUC,[6]; measured here: PEO4 Z-AUC,0.275
CCC(C)CNCC(=O)N1CCc2sccc2C1c1cccc(C)n1 (stereo not given),Potency,[1],inactive
same,Potency,[2],inactive
same,Potency,[3],inactive
same,Potency,[5],inactive
same,Z-AUC,[6],-0.668 (inactive)
same,Z-AUC,[6]; [9],-0.627
same,Z-AUC,[6]; measured here: PEO4 Z-AUC,-0.749
